Bioassay records deposited in PubChem by National Center for Advancing Translational Sciences (NCATS).
Pf growth 96h: P. falciparum growth inhibition at 96 hour, primary screen for plastid delayed-death inhibitors. P. falciparum luciferase reporter growth, 96 h. Potency, µM (series often up to 28.7 µM), for the others: at the top dose activity change, negative = inhibition, hits mostly inhibitors. 320,000 tested, 6.9% active. AID 504834
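Delayed-death screen, second-generation endpoint: infected erythrocytes, 2% hematocrit, 0.05% parasitemia final; 96 hours at 37 C, 5% CO2; luciferase detection reagent; luminescence decrease equals reduced growth.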
AmpC no deterg: blocks E. coli AmpC beta-lactamase in detergent-free assay. P00811. AmpC nitrocefin hydrolysis, absorbance 480 nm, 0.0001% Triton. Potency, µM (highest dose often 57.1 µM), for inactives: at the highest dose activity change, negative = inhibition, hits mostly inhibitors. 330,000 tested, 0.52% active;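 note: plate controls were no compound for no effect and no enzyme for full effect; nearly all actives have a fitted effect of over 20% in size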
Target sequence (P00811 whole entry, looked up): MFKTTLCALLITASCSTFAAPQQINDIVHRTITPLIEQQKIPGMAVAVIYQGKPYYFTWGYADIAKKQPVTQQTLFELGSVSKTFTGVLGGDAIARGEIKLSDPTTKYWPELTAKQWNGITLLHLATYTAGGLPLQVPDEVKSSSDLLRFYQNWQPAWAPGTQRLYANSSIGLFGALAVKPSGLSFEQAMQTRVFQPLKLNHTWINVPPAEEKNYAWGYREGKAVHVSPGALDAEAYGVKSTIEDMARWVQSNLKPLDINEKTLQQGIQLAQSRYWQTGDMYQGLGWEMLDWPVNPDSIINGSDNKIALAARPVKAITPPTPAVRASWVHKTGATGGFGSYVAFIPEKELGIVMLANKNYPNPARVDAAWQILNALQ
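AmpC (5.3 nM in the dispensed reagent) in 20 mM phosphate pH 7.0 with 0.01% (detergent screen) or 0.0001% Triton X-100 was preincubated with compounds for 15 min at room temperature. Nitrocefin was then added from an 800 uM solution, and hydrolysis was followed at 480 nm.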
Pf growth 48h: inhibits P. falciparum growth in the first generation, 48 h; P. falciparum luciferase growth in erythrocytes, 48 h; Potency, µM (titrated, usually from 28.7 µM), inactives show at the top dose activity change, negative = inhibition, most hits filed as inhibitors; 310,000 tested, 5.9% active; AID 504832
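Growth was read as firefly luciferase luminescence after a 48 h, 37 C, 5% CO2 exposure of compounds to reporter-bearing P. falciparum cultures (0.1% parasitemia, 2% hematocrit final) in Albumax-supplemented RPMI 1640.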
HCV inh: HCV inhibition; Huh7.5.1 HCVcc-Cre infection, luciferase reporter, 44 h; Potency, µM (titrated, usually from 41.8 µM), without a hit: at the highest dose activity change, negative = inhibition, usual class: inhibitors; 340,000 tested, 3.4% active
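Infectious HCV cell culture screen: compound-treated cells (1,000/well, pre-plated 4 h) are infected with HCVcc-Cre at roughly 0.5 moi and grown 44 h. Infection is quantified by luciferase signal after 15 min substrate incubation at room temperature.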
AmpC inh detg: inhibitors of E. coli AmpC beta-lactamase with detergent | 370,000 tested, 0.041% active | Potency, µM (titrated, usually from 114 µM), for inactives: at the highest dose activity change, negative = inhibition, hits mostly inhibitors | P00811 | AID 485294 | AmpC hydrolysis of nitrocefin, absorbance 480 nm, 0.01% Triton;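 note: 0% = no-compound wells and -100% = no-enzyme wells; nearly all actives have a fitted effect of over 25% in size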
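20 mM phosphate pH 7.0 + 0.01% (detergent screen) or 0.0001% Triton X-100; 5.3 nM AmpC reagent; cpd preinc 15 min RT; nitrocefin (800 uM stock) to start; A480 q20 s × 4 min; Activity was normalised to no-enzyme and no-compound control wells.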
AMA1 RON2 block: AMA1-RON2 (P. falciparum) interaction inhibition. AlphaScreen AMA1-biotinylated RON2 peptide binding. Potency, µM (doses to about 58.2 µM), inactives show at the highest dose activity change, negative = inhibition, hits mostly inhibitors. 360,000 tested, 0.2% active. AID 720542;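 note: 0% = vehicle wells and -100% = peptide control; nearly all actives have a fitted effect of over 45% in size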
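AMA1 (3D7) with his tag at 25 nM final met compounds first, then biotinylated RON2 peptide at 25 nM; detection used donor plus acceptor beads, 10 µg/mL apiece, read by AlphaScreen after 30 min at room temperature.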
Active calls of the source: *; ? = inconclusive; nt = no result given; ! = not active in a repeat; [ ] = another dose, or the depositor's remark. Rows were chosen to be rich in hits. Some 11% of all compounds tested hit in one or more screens of this group. Calls come from the whole dose curve; as a rule, active = well fitted curve in the direction sought with a large enough effect; inconclusive = small, poorly fitted or top-dose-only effect, or another doubt; inactive = no such curve, though single readings can be large; an effect the other way counts as inactive or inconclusive. Unless noted, % is set by controls: 0 for no effect and ±100 for the full control effect; potency is the fitted concentration of half-maximal effect.

SMILES	Pf growth 96h	AmpC no deterg	Pf growth 48h	HCV inh	AmpC inh detg	AMA1 RON2 block
C/C(=N\NC(=O)CN(c1ccccc1)S(=O)(=O)c1ccccc1[N+](=O)[O-])C(C)(C)C	11.7µM*	-21.3%	?	3.8%	-12.0%	53.3%
CCN(CC)c1ccc(-c2nn3c(-c4ccccc4OC)nnc3s2)cc1	11.4%[5.75 µM]	97.5%	2.62µM*	?	-3.5%	9.4%
CN1CCN(CCCN2c3ccccc3Sc3ccc(Cl)cc32)CC1	9.28µM*	225.1%	9.28µM*	?	-5.8%	15.8µM*!
COc1ccc2c(CC(=O)Nc3cccc(S(=O)(=O)N4CCOCC4)c3)coc2c1	2.33µM*	-59.7%	?	?	-0.6%	-3.3%
Cc1ccc(C(=O)Nc2nnc(S(=O)(=O)N(C)Cc3ccc(F)cc3)s2)cc1	nt	nt	nt	nt	8.0%	nt
CC(=O)c1ccc(C(=O)Nc2ccc(N3CCOCC3)cc2)cc1	53.3%	3.8%	-10.3%	-8.8%	?	-2.6%
O=C(CCC1CCN(Cc2ccc(C#CCCO)cc2)CC1)NC1CC1	29.1%	-14.0%	12.2%	11.7%	?	10.2%
Fc1ccc(C2CCNCC2COc2ccc3c(c2)OCO3)cc1 (stereo unspecified)	?	38.2%	?	14.1µM*	-4.8%	?
COC(=O)c1ccc(N=C2S/C(=C\c3cc(C)n(-c4cccnc4)c3C)C(=O)N2C)cc1	?	-2.8%	?	3.55µM*	6.3%	-7.8%
CCc1ccc(NC(=O)CSC2=Nc3ccccc3C3=NC(CCC(=O)NCc4ccccc4OC)C(=O)N23)cc1 (stereo unspecified)	nt	nt	nt	nt	3.6%	nt
COc1cc([C@@H]2c3cc4c(cc3[C@@H](O)[C@H]3COC(=O)[C@H]23)OCO4)cc(OC)c1O[Si](C)(C)C(C)(C)C	8.28µM*	55.7%	7.38µM*	-29.0%	-9.6%	-0.5%
CCOc1ccc(/C=N/NC(=O)c2[nH]ncc2Br)c(O)c1	-4.6%	-29.3%	?	22.4µM*	2.0%	37.0%
CCCCOc1ccc(CSCCN=C(N)N)cc1	41.8%	12.8%	?	?	2.6%	-17.7%
CC1(C)Cc2nc(-c3ccccc3)nc(SCC(O)CO)c2CO1 (stereo unspecified)	10.4µM*	60.4%	-6.7%	-16.6%	3.6%	-7.6%
C/C(=N\NC(=O)C1CCCC1)c1ccc(Cl)c(Cl)c1	250.9%	-7.3%	1.3%	-13.4%	1.3%	-11.6%
Cc1ccc(-n2nc(CO)c(C(=O)NCc3cccnc3)n2)cc1	nt	nt	nt	nt	17.9%	nt
CCn1cnc2c1c(=O)n(CC(=O)NN)c(=O)n2Cc1ccccc1	?	19.0%	nt	19.7%	-22.7%	37.6%
Cc1ccc(-c2nn(-c3ccccc3)cc2CO)cc1	20.0%	-4.4%	85.8%	-2.1%	0.4%	19.5%
Cc1cc(=O)[nH]c2nnc(SCc3ccccc3F)n12	nt	nt	nt	nt	1.5%	nt
Cc1cc(NC(=O)C2CC(=O)OC2c2ccccc2)no1 (stereo unspecified)	33.6%	-5.6%	38.8%	5.2%	1.6%	-1.8%
Cc1ccccc1CS(=O)(=O)Cc1ccc(C(=O)NCc2ccc(F)cc2)o1	nt	nt	nt	nt	4.7%	nt
C=CCn1c(=O)c(C(=O)NCCc2ccc(Cl)cc2)c(O)c2cc(OC)c(OC)cc21	5.4%	-1.5%	1.0%	-5.4%	-9.4%	-6.3%
